# Reference: PubChem BioAssay (NCATS)
# Inconclusive results are not listed. Where a call stands in place of a potency, no number is given. The source made the active and inactive calls. Unless noted, calls come from the whole dose curve; as a rule, active = well fitted curve in the direction sought with a large enough effect; inconclusive = small, poorly fitted or top-dose-only effect, or another doubt; inactive = no such curve, though single readings can be large; an effect the other way counts as inactive or inconclusive.
# Key:
# [1] = molecular target: Cytochrome P450 2C9 (Homo sapiens) (UniProt P11712); assay: Cytochrome P450 family 2 subfamily C member 9 (CYP2C9) small molecule antagonists: luciferase biochemical (cell-free) qHTS assay (AID 1645842; active = well fitted curve in the direction sought with a large enough effect in the repeat runs; an effect the other way counts as inactive or inconclusive; note: nearly all actives have a fitted effect of over 55% in size); details: P450-Glo CYP2C9 enzyme assay, luciferin luminescence; series mostly up to 57.4 µM
# Sequence of Cytochrome P450 2C9 (Homo sapiens) (P11712 whole entry, looked up): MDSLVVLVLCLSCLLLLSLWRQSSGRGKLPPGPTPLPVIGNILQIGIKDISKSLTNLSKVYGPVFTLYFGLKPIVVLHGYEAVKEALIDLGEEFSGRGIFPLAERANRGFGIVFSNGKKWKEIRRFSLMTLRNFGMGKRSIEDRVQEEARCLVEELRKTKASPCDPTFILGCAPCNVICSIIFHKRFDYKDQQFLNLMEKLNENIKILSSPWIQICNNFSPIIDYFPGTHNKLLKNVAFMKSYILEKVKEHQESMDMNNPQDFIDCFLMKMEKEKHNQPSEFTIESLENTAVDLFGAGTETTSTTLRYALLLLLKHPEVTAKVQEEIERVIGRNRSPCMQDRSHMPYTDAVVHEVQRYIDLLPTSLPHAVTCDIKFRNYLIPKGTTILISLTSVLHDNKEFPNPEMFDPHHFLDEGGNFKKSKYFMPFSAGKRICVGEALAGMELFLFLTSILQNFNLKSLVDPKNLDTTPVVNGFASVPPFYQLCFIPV
# In short: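 P450-Glo CYP2C9 system: proluciferin substrate with enzyme in mix containing 0.4% BSA, 10 min at room temperature, then NADPH regeneration solution added and incubated 1 h at 37C. Detection reagent stopped reaction; luminescence read after 20 min as RLU.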
# [2] = Primary qHTS for inhibitors of nuclear receptor binding SET domain protein 2 (NSD2) in an isogenic RCH-ACV NSD2 p.E1099K mutant (9B) (AID 1645876); details: RCH-ACV NSD2 E1099K (9B) viability, CellTiter-Glo, 72 h; series mostly up to 44.9 µM; note: nearly all actives have a fitted effect of over 70% in size
# [3] = Primary qHTS for inhibitors of nuclear receptor binding SET domain protein 2 (NSD2) in an RCH-ACV wild type WT cells (2C) (AID 1645877); details: RCH-ACV (leukaemia line) NSD2 WT (2C) viability, CellTiter-Glo, 72 h; series mostly up to 44.9 µM; note: nearly all actives have a fitted effect of over 70% in size
# [4] = molecular target: Rap guanine nucleotide exchange factor 3 (Homo sapiens) (UniProt O95398); assay: Confirmatory qHTS for agonist of cAMP-regulated guanine nucleotide exchange factor 3 (EPAC1) (AID 1645881); details: EPAC1 Rap1B BODIPY-GDP exchange fluorescence; series mostly up to 154 µM;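 note: EPAC1 catalysed release of BODIPY-GDP from Rap1B seen as fluorescence loss; nearly all actives have a fitted effect of over 75% in size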
# Sequence of Rap guanine nucleotide exchange factor 3 (Homo sapiens) (O95398 whole entry, looked up): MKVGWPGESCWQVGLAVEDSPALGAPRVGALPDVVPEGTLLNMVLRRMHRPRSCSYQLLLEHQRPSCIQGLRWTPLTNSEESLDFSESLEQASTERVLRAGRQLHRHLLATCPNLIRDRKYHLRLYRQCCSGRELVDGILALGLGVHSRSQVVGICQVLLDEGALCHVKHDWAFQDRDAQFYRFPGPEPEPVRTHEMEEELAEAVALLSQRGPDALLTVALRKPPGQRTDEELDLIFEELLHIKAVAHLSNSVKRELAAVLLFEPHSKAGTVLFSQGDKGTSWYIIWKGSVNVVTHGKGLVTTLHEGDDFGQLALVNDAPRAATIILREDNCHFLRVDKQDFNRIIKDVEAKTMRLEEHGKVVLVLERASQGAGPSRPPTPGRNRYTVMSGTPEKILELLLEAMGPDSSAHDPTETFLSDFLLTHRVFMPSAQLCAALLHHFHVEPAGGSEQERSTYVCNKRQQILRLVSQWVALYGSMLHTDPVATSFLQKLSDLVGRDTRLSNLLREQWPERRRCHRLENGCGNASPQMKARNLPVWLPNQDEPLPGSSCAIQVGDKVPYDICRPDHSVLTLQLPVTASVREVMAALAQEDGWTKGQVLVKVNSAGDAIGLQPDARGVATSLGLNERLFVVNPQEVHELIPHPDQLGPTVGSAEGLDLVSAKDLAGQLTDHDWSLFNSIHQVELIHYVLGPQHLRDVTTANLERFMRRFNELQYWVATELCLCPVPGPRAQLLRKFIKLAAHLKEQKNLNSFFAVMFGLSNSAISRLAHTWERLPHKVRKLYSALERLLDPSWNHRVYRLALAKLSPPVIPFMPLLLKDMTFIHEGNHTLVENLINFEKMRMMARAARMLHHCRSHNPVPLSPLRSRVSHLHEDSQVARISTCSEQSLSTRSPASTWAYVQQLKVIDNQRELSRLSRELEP
# [5] = molecular target: Rap guanine nucleotide exchange factor 4 (Homo sapiens) (UniProt Q8WZA2); assay: Confirmatory qHTS for agonist of cAMP-regulated guanine nucleotide exchange factor 4 (EPAC2) (AID 1645884); details: EPAC2 GEF activity, Rap1B-BODIPY-GDP fluorescence; series mostly up to 154 µM;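 note: nucleotide exchange releases bodipy-GDP from Rap1 and this lowers its fluorescence; nearly all actives have a fitted effect of over 65% in size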
# Sequence of Rap guanine nucleotide exchange factor 4 (Homo sapiens) (Q8WZA2 whole entry, looked up): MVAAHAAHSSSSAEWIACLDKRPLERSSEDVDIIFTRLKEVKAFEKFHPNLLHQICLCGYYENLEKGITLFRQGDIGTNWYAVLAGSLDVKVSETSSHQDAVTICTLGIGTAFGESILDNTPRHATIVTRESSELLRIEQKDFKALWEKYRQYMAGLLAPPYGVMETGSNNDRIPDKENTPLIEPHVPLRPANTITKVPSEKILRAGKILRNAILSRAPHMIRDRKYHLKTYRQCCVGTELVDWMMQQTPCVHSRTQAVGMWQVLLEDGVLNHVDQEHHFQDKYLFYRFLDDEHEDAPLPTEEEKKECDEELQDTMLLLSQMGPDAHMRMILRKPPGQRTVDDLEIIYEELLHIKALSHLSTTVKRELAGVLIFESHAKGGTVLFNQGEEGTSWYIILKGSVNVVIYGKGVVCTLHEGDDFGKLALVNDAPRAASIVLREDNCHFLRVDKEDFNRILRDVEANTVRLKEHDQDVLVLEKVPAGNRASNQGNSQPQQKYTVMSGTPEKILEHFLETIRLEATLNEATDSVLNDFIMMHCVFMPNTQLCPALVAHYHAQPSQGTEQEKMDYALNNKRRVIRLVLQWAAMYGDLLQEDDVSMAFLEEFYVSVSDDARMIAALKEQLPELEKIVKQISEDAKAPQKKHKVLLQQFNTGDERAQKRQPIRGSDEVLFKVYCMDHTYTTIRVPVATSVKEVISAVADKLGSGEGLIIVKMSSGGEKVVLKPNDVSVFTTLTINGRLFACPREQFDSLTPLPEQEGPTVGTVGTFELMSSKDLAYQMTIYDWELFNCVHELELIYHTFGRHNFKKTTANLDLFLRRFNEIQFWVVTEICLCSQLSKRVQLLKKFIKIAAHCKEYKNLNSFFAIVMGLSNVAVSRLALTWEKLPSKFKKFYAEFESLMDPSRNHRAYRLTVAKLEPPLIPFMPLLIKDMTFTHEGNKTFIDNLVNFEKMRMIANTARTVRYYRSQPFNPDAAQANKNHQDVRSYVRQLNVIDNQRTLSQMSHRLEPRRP
# [6] = molecular target: Rap guanine nucleotide exchange factor 4 (Homo sapiens) (UniProt Q8WZA2); assay: Confirmatory qHTS for antagonist of cAMP-regulated guanine nucleotide exchange factor 4 (EPAC2) (AID 1645885); details: EPAC2 Rap1B-BODIPY-GDP exchange fluorescence, biochemical; series mostly up to 114 µM; note: potency is the fitted concentration of half-maximal effect; nearly all actives have a fitted effect of over 25% in size
smiles,measurement,setting,value
NCCNCCNCCN,Potency,[1],inactive
same,Potency,[2],inactive
same,Potency,[3],inactive
O=C(O)c1ccccc1-c1ccc(C(F)(F)F)cc1,Potency,[1],inactive
same,Potency,[2],inactive
same,Potency,[3],inactive
Cc1c(Cl)cccc1Nc1ccccc1C(=O)O,Potency,[4],inactive
same,Potency,[5],inactive
same,Potency,[6],44.1 µM (active)
OC[C@H]1O[C@@H](O[C@@H]2[C@@H](CO)O[C@](O)(CO)[C@H]2O)[C@H](O)[C@@H](O)[C@H]1O,Potency,[2],inactive
same,Potency,[3],inactive
